We go through 49 compounds from PubChem BioAssay AID504333 (National Center for Advancing Translational Sciences (NCATS), 2011).

In all, about 360,000 compounds went through this assay and about 16,000 (4.4%) were called active. Roughly 9% stayed inconclusive and do not appear here. Calls come from the whole dose curve; as a rule, active = well fitted inhibition curve with a large enough effect; inconclusive = small, poorly fitted or top-dose-only effect; inactive = no such curve, though single readings can be large or run the other way. Many of the other results were omitted from the sample, so actives are more common in it than they were.
% is set by controls: 0 for no effect and ±100 for the full control effect; potency is the fitted concentration of half-maximal effect.

Bromodomain adjacent to zinc finger domain protein 2B (Homo sapiens), sequence (Q9UIF8 whole entry, looked up, the tested form may be a part): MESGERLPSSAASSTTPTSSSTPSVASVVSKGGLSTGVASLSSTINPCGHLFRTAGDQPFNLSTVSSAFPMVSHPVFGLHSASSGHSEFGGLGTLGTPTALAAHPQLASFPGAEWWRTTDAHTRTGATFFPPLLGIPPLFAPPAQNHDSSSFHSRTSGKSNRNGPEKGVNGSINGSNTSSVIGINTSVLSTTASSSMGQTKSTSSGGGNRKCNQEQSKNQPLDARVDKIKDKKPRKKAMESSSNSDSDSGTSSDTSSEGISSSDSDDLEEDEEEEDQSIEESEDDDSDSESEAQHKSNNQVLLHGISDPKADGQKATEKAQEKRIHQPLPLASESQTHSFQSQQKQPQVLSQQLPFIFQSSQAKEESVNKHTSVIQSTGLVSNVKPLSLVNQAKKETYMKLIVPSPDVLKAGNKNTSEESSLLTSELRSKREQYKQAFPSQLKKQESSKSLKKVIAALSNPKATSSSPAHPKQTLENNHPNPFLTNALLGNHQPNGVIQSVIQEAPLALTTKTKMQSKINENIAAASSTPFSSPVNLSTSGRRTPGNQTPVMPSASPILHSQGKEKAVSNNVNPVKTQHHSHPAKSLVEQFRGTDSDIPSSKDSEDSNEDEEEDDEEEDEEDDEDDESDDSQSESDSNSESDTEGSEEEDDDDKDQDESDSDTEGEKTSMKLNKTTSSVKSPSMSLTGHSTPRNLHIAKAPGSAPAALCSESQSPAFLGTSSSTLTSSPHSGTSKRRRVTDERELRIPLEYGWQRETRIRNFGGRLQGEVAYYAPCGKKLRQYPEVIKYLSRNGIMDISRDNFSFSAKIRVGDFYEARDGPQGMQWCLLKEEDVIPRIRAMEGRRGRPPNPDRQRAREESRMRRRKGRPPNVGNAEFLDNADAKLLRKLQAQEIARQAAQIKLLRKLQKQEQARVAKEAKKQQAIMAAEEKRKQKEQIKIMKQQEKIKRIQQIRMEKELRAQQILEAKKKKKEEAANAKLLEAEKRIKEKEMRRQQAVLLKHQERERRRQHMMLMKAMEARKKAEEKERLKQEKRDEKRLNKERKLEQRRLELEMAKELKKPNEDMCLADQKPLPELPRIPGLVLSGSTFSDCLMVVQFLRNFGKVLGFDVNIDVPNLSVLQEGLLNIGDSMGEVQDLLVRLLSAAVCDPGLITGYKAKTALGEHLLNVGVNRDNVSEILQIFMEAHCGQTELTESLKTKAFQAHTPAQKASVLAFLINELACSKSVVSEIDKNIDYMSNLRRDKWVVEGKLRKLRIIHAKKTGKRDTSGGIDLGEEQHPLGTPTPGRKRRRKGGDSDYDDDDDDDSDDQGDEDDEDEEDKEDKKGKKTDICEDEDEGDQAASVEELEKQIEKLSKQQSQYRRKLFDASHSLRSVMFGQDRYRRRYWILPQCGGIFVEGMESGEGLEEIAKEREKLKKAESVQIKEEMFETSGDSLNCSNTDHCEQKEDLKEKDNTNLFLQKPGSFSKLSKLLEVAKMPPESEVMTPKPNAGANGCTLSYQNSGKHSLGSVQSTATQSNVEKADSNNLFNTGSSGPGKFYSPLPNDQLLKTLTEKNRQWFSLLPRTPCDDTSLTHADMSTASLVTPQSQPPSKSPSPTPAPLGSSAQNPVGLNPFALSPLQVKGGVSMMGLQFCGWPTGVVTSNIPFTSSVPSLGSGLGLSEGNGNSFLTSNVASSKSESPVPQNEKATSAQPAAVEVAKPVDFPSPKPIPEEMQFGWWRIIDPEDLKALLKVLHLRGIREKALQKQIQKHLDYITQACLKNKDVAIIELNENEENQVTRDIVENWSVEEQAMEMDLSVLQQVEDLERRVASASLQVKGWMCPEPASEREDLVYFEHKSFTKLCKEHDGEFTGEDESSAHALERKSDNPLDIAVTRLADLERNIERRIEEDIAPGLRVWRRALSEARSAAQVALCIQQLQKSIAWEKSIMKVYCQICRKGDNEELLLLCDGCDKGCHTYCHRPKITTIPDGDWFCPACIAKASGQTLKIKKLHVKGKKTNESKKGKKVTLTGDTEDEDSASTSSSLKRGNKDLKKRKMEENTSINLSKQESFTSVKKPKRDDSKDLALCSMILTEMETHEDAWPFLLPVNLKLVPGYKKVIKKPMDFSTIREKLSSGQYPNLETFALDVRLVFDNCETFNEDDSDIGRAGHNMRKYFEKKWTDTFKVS

This assay concerns the target Bromodomain adjacent to zinc finger domain protein 2B (Homo sapiens) (UniProt Q9UIF8). Description: qHTS Assay for Inhibitors of BAZ2B. Note: nearly all actives have a fitted effect of over 60% in size. As to conditions: AlphaScreen BAZ2B-H3K14Ac peptide displacement; series mostly up to 114 µM; activity change, negative = inhibition: at the top concentration. From the text:
BAZ2B (bromodomain adjacent to zinc finger domain, 2B) belongs to a family of ubiquitously expressed bromodomain containing proteins, which biological function has not yet been elucidated. […] The interaction of BAZ2B with ISWI mediated by the BAZ1 motif has recently been described. […] The protocol is based on the AlphaScreen (PerkinElmer) displacement assay developed by NCGC [5], but uses the peptide ligand Biot-H3K14Ac, a high affinity binding partner for BAZ2B, in an AlphaScreen format. Although AlphaScreen has significant advantages with its utility in a variety of epigenetic target assays, the primary screening data provided in this deposition should be used with caution due to the prevalence of screening artifacts. The top compound concentration tested was 110uM in this assay, which increases number of actives and potential artifacts. An AlphaScreen counterscreen is highly recommended to be run against any putative actives to eliminate non-specific artifacts. Alternatively, one can use other AlphaScreen assays in PubChem to filter out promiscuous hits. Eberharter, A. et al. ACF1 improves the effectiveness of nucleosome mobilization by ISWI through PHD-histone contacts. The EMBO journal 23, 4029-4039. 2004. PMID: 15457208 [2] Jones, M.H. et al. A novel family of bromodomain genes. Genomics 63, 40-45. 2000. PMID: 10662543 [3] Yasgar, et al. Compound Management for Quantitative High-Throughput Screening. JALA. 2008 Apr;13(2):79-89. PMID: 18496600 [4] Inglese, et al. Quantitative high-throughput screening: a titration-based approach that efficiently identifies biological activities in large chemical libraries. Proc Natl Acad Sci. 1;103(31):11473-8. 2006. PMID: 16864780 [5] Quinn et al. A chemiluminescence-based method for identification of histone lysine methyltransferase inhibitors. Mol Biosyst 6(5): 782-8. 2010. PMID: 20567762 [6] Baell,Holloway. New substructure filters for removal of pan assay interference compounds (PAINS) from screening libraries and for their exclusion in bioassays. J Med Chem. 53(7):2719-40. 2010. PMID: 20131845 NIH Molecular Libraries Probe Production Network [MLPCN] NIH Chemical Genomics Center [NCGC] Structural Genomics Consortium (SGC) NIH Grant: 5U54 MH084681-02
To each well of a 1,536w plate, 2ul of BAZ2B protein (final 50nM) and 1ul biotinylated histone peptide acetylated at Lys14 [b-H3(5-23)K14Ac] (final 50nM) were added in 1x PBS buffer, pH 7.4, containing 0.01% Tween-20, using a nanoliter dispenser. Formation of a protein-peptide complex proceeded at room temperature for 30 min. A Kalypsys pin-tool was employed to transfer 23 nL of library compound solution in DMSO to each well. Following a 30 min incubation of the protein-peptide complex with compounds at room temperature, a mixture of 40 ug/mL each streptavidin-coated donor and nickel chelate acceptor AlphaScreen beads (final 10 ug/mL) were added in a 1ul dispense for a final volume of 4ul. A brief centrifugation followed (1000rpm, 1 min) and were then incubated protected from the light for 20 min at room temperature. Plates were read on an EnVision multilabel plate reader using the 1,536 plate HTS AlphaScreen aperture (excitation time 80 ms, measurement time 240 ms).
For orientation: qHTS replaces the single test concentration by a dilution series.
`Cc1cccc(NC(=O)CSc2nc3c([nH]c4ccccc43)c(=O)n2-c2cc(C)cc(C)c2)c1`: the “activity change, negative = inhibition” value was 3.67% (inactive).

For `O=c1ccc2c(-c3ccccc3S(=O)(=O)O)c3ccc(O)c(O)c3oc-2c1O`, the Potency is 1 µM (active).

Regarding `FC(F)(F)c1nc2ccccc2nc1N/N=C/c1ccc(Cl)cc1`, the “activity change, negative = inhibition” value was -34.1% (inactive).

Regarding `CN(NS(=O)(=O)c1cccs1)c1ncc(C(F)(F)F)cc1Cl`, the Potency is 56.2 µM (active).

Turning to `FC(F)(F)c1cc(Nc2nc3ccccc3c3nncn23)ccc1Cl`, the “activity change, negative = inhibition” value was -0.167% (inactive).

As for `O=C(Nc1ccc2nc(SCCOc3ccccc3Cl)sc2c1)c1ccco1`, the “activity change, negative = inhibition” value is -28.6% (inactive).

Take `CC(C)(C)c1ccc(OCC(=O)N2CCC(c3nc4ccccc4s3)CC2)cc1`: the “activity change, negative = inhibition” value was -19.1% (inactive).

For the compound `Cc1cc(C)cc(N)c1`, the “activity change, negative = inhibition” value was 0.691% (inactive).

`O=C(NCCCNCc1ccccc1)c1ccc(/C=N/O)nc1`: the Potency is 50.1 µM (active).

Take `CC1CCCCN1CC(=O)N1CCCc2c1c(=O)oc1ccc(OCc3ccccc3)cc21` (centres undefined): the “activity change, negative = inhibition” value is -34% (inactive).

In the case of `CCn1c2ccccc2c2cc(NC(=O)COC(=O)c3ccccc3Br)ccc21`, the “activity change, negative = inhibition” value was -36.9% (inactive).

`CCC(Sc1nc2n[nH]c(C)c2c(=N)n1-c1ccccc1Cl)C(=O)N(CC)CC` (centres undefined): the “activity change, negative = inhibition” value was 4.48% (inactive).

Take `COc1cccc(C(=O)Nc2ccc(N3CCCC3)cc2)c1`: the Potency was 31.6 µM (active).

As for `CCCNC(=O)c1ccc(Cn2c(SCC(N)=O)nc3ccccc3c2=O)cc1`, the “activity change, negative = inhibition” value is 0.549% (inactive).

Consider `CN1OC(COC(=O)c2ccc(Cl)cc2)CC1c1ccccc1` (centres undefined), for which the “activity change, negative = inhibition” value is 58.4% (inactive).

As to `Cc1ccc(C(=O)COC(=O)C(Cc2c[nH]c3ccccc23)NC(=O)c2ccc(Br)cc2)cc1` (centres undefined), the “activity change, negative = inhibition” value is -3.33% (inactive).

Regarding `COc1ccc(OC)c(NC(=O)CSC2=Nc3ccccc3C3=NC(CC(=O)NCc4ccc(F)cc4)C(=O)N23)c1` (centres undefined), the “activity change, negative = inhibition” value was -32.1% (inactive).

Take `CC(=O)c1sc(N2C(=O)c3oc4ccccc4c(=O)c3C2c2ccc(C)cc2)nc1C` (centres undefined): the “activity change, negative = inhibition” value is 0.549% (inactive).

Regarding `CCOc1ccc(CCNC(=O)c2cc3c(=O)n(C)c4ccccc4c3n2C)cc1`, the “activity change, negative = inhibition” value was -3.88% (inactive).

For `CCc1ccccc1NC(=O)c1ccc2nc(CCc3ccccc3)oc2c1`, the “activity change, negative = inhibition” value is -26% (inactive).

As to `COc1cc(CN2CCC(C(N)=O)CC2)ccc1OCc1ccccc1`, the “activity change, negative = inhibition” value is -14.9% (inactive).

Consider `NC(=O)CCN1CCN(S(=O)(=O)/C=C/c2ccccc2)CC1`, for which the “activity change, negative = inhibition” value was 3.29% (inactive).

With `O=C(CCn1c(=O)c2sccc2n(Cc2ccc(F)cc2)c1=O)NCc1ccc2c(c1)OCO2`, the “activity change, negative = inhibition” value is -21.3% (inactive).

Regarding `CCOC(=O)c1c(C)[nH]c(C)c1S(=O)(=O)N(C)CC(=O)N1CCN(c2ccccc2)CC1`, the “activity change, negative = inhibition” value is -19.6% (inactive).

With `CCN(CC(=O)Nc1cc(Cl)ccc1C)C(=O)CSCc1ccc(C)cc1`, the “activity change, negative = inhibition” value was 7.16% (inactive).

Turning to `Brc1ccccc1C1N=C(c2ccccc2)NO1` (centres undefined), the “activity change, negative = inhibition” value is 9.17% (inactive).

In the case of `C=CCNc1scc(-c2ccccc2)[n+]1CC=C`, the Potency is 10 µM (active).

On to `Cc1ccc(F)cc1S(=O)(=O)N1CCC(c2nc3ccccc3s2)CC1`, for which the “activity change, negative = inhibition” value was 0.45% (inactive).

On to `CCc1ccc(-n2nc(C)c3c(C)cc(=O)n(CC(=O)Nc4ccc(F)cc4C)c32)cc1`, for which the “activity change, negative = inhibition” value is -2.03% (inactive).

Consider `O=S(=O)(N/N=C\c1cccn1-c1ccccc1)c1ccc2ccccc2c1`, for which the Potency is 35.5 µM (active).

For the compound `COc1cc(NC(=O)c2nc3ccccc3nc2C)cc(OC)c1OC`, the “activity change, negative = inhibition” value is -17.8% (inactive).

For the compound `Cc1ccnc(N2CCCC(C(=O)NC3CC3)C2)n1` (centres undefined), the “activity change, negative = inhibition” value was 1.89% (inactive).

Regarding `C=CCCC(=O)Nc1nc(C)c(-c2csc(Nc3ccc(Cl)cc3)n2)s1`, the Potency is 44.7 µM (active).

As to `COc1ccc(C)cc1N(CC(=O)N1CCC(C)CC1)S(=O)(=O)c1ccc(C)cc1`, the “activity change, negative = inhibition” value is -0.594% (inactive).

On to `CCOc1ccc(NCCC(=O)c2ccc3c(c2)OCO3)cc1`, for which the Potency is 39.8 µM (active).

`COc1ccc(OCc2ccc(-c3nc4ccccc4c(=O)n3N)o2)cc1`: the “activity change, negative = inhibition” value is -21.5% (inactive).

Consider `Cc1ccc(CCNC(=O)C2CCN(c3nnc(-n4cccc4CNc4ccc(C)cc4)s3)CC2)cc1`, for which the “activity change, negative = inhibition” value was -8.92% (inactive).

As to `CCOc1ccc(NC(=O)C(CC(C)C)N2Cc3ccccc3C2=O)cc1` (centres undefined), the “activity change, negative = inhibition” value is 1.11% (inactive).

As for `O=C(NCc1ccccc1Cl)C1=Cc2cc(Br)ccc2OC1`, the “activity change, negative = inhibition” value is 39.3% (inactive).

For the compound `Cc1cc(C(=O)Nc2cccc(C(F)(F)F)c2)c2c(C)nn(-c3cccc(F)c3)c2n1`, the “activity change, negative = inhibition” value was 18% [at 57.1 µM] (inactive).

In the case of `O=C(COc1ccc(/C=N/NC(=O)c2ccc(O)cc2)cc1)Nc1ccc([N+](=O)[O-])cc1`, the “activity change, negative = inhibition” value was -26.7% (inactive).

With `CN(Cc1ccccc1)c1ncnc2onc(-c3ccc(F)cc3)c12`, the “activity change, negative = inhibition” value is 35.9% [at 57.1 µM] (inactive).

In the case of `Cc1ccc(Nc2cc(C)nc3c(C)ccc([N+](=O)[O-])c23)cc1`, the Potency was 10 µM (active).

As for `COc1cc(OC)cc(C(=O)Nc2cc3nn(-c4ccccc4)nc3cc2Cl)c1`, the “activity change, negative = inhibition” value is -6.64% (inactive).

As to `CCc1cc2c(cc3c(=O)n(CC(=O)NCc4cccc(Cl)c4)nc(CC)n32)s1`, the “activity change, negative = inhibition” value is -7.23% (inactive).

Take `COCCNC(=O)CSc1c(C)cnc2c1c(=O)n(C)c(=O)n2C`: the “activity change, negative = inhibition” value was 4.31% (inactive).

As for `Cc1ccc(C)c(Cn2c(C)c(CNCc3ccc(F)cc3)c(C(=O)O)c2C)c1`, the “activity change, negative = inhibition” value is -35% (inactive).

Take `Cc1cc(F)ccc1NS(=O)(=O)c1ccc(-n2cccn2)cc1`: the “activity change, negative = inhibition” value is -2.31% (inactive).

`CCc1cccc(NC(=O)CN(c2ccc(C)c(C)c2)S(=O)(=O)c2ccsc2C(=O)OC)c1`: the “activity change, negative = inhibition” value is -6.76% (inactive).
